The record followed here is PubChem BioAssay (NCATS).

Values without a mark were called inactive. The call rests on the fitted dose curve; in most records, active means well fitted curve in the direction sought with a large enough effect; inconclusive means small, poorly fitted or top-dose-only effect, or another doubt; inactive means no such curve, though single readings can be large or run the other way. Inconclusive results are not listed.

The nature of the first assay: KB-3-1 P-gp reporter qHTS against the NCATS DSHEA and TCM libraries (AID 1919975). Further: 0% is about no effect. Conditions: KB-3-1 parental cells, CellTiter-Glo luminescence viability, 72 h; series mostly up to 26.1 µM; activity change, negative = inhibition: at the top concentration. An outline of the steps:
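CellTiter-Glo luminescence viability readout; KB-3-1 parental cells, 500/well, attached ~4 h, then compound for ~72 h, 37C, 5% CO2. Bortezomib intraplate control.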
Take `O=c1ccc2ccccc2o1`: the “activity change, negative = inhibition” value was -15.8%.
With `C/C=C/c1ccc(OC)cc1`, the “activity change, negative = inhibition” value was -19%.
Take `C=CCc1ccc(O)c(OC)c1`: the “activity change, negative = inhibition” value was 8.34%.
For `Nc1ccc(C(=O)O)cc1`, the “activity change, negative = inhibition” value is -4.19%.
In the case of `Nc1nc2ncc(CNc3ccc(C(=O)N[C@@H](CCC(=O)O)C(=O)O)cc3)nc2c(=O)[nH]1`, the “activity change, negative = inhibition” value was -2.07%.

The next assay is described as follows: qHTS Counterscreen for compound interference against the NCATS DSHEA and TCM libraries (AID 1919978).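 Further: compounds preincubated with 1 µM D-luciferin or buffer before detection reagent; % of control where 0% means no effect.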 Conditions: firefly luciferase detection reagent interference, luminescence. In a few lines:
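Luminescence counterscreen for detection-kit interference: compounds at 19.5 nM–39.8 uM final, 15 min RT with 1 uM D-luciferin or buffer only; detection reagent added, 30 min RT, then read.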
Background: Quantitative high-throughput screening tests each substance at several concentrations.
As to `O=c1ccc2ccccc2o1`, the max response is 0.354%.
As to `C/C=C/c1ccc(OC)cc1`, the max response is -1.84%.
As for `C=CCc1ccc(O)c(OC)c1`, the max response is -2.5%.
Consider `Nc1ccc(C(=O)O)cc1`, for which the max response is -2.08%.
On to `Nc1nc2ncc(CNc3ccc(C(=O)N[C@@H](CCC(=O)O)C(=O)O)cc3)nc2c(=O)[nH]1`, for which the max response is -4.69%.

The nature of the next assay: Dual reporter qHTS for agonist of Pregnane X Receptor (hPXR) against the NCATS DSHEA and TCM libraries: Fluorescence readout (AID 1920058). Further: 0% is about no effect. Conditions: PXR dual reporter cells; series mostly up to 40 µM; activation: at the top concentration. In a few lines:
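hPXR-Luc HepG2 cells (2000/well) in phenol red-free medium with charcoal-stripped FBS attached for 5 h, then were exposed to compounds for about 24 h at 37 °C. Viability was read by CellTiter-Fluor fluorescence (Ex/Em 405/540 nm) after 1 h.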
For the compound `O=c1ccc2ccccc2o1`, the “activation” value is -12%.
In the case of `C/C=C/c1ccc(OC)cc1`, the “activation” value is -2.91%.
On to `C=CCc1ccc(O)c(OC)c1`, for which the “activation” value was 8.47%.
As to `Nc1ccc(C(=O)O)cc1`, the “activation” value was 18.7%.
Still for that read-out and setting: to `Nc1nc2ncc(CNc3ccc(C(=O)N[C@@H](CCC(=O)O)C(=O)O)cc3)nc2c(=O)[nH]1` belongs 6.52%.
